In PMC7862700, “An all-to-all approach to the identification of sequence-specific readers for epigenetic DNA modifications on cytosine”:

What was measured:
Assay in all cases: DAPPL (digital affinity profiling via proximity ligation, sequencing); 10 mM Tris-HCl pH 7.5, 50 mM NaCl, 1 mM DTT, 4% glycerol, room temperature, 30 min; GST-TFs on glutathione beads, 16-mer random dsDNA library, 0.1% formaldehyde crosslink after washing; high values mean tight binding
Settings in all cases: protein: recombinant; tags: N-terminal GST; dsDNA, one strand shown
FLI1 = target: T1, FLI1 (Homo sapiens, UniProt Q01543 1-452)
T1 sequence: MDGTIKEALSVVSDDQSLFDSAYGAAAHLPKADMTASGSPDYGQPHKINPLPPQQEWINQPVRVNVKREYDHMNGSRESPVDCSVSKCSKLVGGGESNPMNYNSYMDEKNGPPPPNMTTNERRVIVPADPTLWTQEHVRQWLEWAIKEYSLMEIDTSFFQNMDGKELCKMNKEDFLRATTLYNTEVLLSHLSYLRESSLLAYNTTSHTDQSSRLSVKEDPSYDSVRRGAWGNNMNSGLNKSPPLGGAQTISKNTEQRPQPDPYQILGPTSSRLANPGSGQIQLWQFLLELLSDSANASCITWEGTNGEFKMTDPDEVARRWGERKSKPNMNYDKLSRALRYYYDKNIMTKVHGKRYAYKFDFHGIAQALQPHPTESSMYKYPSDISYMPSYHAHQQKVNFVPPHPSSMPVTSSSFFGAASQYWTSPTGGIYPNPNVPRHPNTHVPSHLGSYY
Method in brief: (§1)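 The binding signal reported is, for every hexamer, its read frequency for a factor over its read frequency for the tag-only sample. Reads came from pools of yeast-expressed, GST-fused human transcription factors on glutathione beads, barcoded with DNA and mixed with that sample, which were incubated with 200 nmole of a random double-stranded 16-mer DNA library in Tris/NaCl/DTT/glycerol buffer at room temperature for 30 min. After washing, the pools were crosslinked with 0.1% formaldehyde, proximity-ligated with BsaI/T4 ligase for 1 h at 37 °C, PCR-amplified and sequenced on an Illumina NextSeq500.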

ELK1 = target: T2, ELK1 (Homo sapiens, UniProt P19419 1-428)
T2 sequence: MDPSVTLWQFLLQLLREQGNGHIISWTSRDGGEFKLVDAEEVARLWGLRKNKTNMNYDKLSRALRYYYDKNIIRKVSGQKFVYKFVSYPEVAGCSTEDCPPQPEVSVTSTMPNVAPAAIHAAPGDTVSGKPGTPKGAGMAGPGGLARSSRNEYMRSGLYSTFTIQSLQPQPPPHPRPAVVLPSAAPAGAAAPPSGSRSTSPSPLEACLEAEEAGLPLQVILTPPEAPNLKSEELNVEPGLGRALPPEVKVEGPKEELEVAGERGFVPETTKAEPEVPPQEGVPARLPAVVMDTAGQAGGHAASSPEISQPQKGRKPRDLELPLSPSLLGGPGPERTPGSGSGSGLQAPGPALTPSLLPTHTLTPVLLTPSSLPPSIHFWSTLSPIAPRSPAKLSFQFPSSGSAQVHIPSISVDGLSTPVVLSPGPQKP
Method in brief: as §1

GABPA = target: T3, GABPA (Homo sapiens, UniProt Q06546 1-454)
T3 sequence: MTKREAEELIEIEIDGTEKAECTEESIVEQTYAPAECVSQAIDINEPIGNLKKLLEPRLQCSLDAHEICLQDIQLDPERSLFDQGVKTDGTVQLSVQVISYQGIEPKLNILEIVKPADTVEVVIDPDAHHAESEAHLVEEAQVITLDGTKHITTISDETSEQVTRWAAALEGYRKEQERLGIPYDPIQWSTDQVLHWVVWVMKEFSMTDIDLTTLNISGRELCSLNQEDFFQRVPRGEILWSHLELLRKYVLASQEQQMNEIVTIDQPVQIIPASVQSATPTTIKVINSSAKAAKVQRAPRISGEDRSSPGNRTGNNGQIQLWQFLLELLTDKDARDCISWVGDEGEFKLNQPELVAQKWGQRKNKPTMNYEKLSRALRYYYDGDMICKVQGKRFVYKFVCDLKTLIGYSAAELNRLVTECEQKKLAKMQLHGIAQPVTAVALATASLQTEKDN
Method in brief: as §1

ERG = target: T4, ERG (Homo sapiens, UniProt P11308 1-479)
T4 sequence: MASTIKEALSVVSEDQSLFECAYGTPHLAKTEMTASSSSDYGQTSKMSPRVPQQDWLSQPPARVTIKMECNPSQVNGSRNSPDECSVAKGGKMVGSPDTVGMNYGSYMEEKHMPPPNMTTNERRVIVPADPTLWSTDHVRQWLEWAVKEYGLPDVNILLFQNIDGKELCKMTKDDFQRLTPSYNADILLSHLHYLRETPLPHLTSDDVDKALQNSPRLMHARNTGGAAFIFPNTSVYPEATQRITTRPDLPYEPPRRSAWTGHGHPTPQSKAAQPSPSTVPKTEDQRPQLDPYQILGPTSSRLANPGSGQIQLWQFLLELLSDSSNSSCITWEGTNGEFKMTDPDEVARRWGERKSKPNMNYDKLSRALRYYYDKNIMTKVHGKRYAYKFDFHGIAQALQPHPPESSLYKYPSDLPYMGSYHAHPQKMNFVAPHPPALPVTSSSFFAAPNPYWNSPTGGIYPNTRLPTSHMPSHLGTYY
Method in brief: as §1

ELF1 = ELF1 (Homo sapiens, UniProt P32519 1-619)
Sequence of ELF1 (P32519 whole entry): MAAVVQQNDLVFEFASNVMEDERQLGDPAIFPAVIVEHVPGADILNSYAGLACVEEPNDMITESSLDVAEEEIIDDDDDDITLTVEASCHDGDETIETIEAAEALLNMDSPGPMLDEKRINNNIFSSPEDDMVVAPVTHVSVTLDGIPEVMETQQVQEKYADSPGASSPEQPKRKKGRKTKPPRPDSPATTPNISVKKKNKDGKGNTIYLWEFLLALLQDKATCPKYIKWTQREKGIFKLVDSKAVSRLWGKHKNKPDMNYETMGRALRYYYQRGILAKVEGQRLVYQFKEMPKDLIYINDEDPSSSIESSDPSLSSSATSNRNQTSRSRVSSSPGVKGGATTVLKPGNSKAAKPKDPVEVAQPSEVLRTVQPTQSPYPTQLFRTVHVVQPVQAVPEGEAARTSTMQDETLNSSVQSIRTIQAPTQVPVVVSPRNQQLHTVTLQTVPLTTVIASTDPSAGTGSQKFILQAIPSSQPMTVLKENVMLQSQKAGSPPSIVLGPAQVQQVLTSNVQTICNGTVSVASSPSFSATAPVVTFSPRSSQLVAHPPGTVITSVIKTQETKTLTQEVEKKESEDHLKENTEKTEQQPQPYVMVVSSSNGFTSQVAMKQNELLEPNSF
Method in brief: as §1

EHF = target: T5, EHF (Homo sapiens, UniProt Q9NZC4 1-300)
T5 sequence: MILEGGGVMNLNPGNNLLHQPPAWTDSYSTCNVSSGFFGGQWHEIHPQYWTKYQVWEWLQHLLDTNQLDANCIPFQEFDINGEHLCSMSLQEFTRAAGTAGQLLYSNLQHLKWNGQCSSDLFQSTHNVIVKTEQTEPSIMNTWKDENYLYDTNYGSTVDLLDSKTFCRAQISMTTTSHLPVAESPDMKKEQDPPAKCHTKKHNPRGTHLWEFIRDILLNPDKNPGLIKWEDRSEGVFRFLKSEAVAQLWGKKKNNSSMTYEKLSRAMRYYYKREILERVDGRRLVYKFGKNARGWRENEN
Method in brief: as §1

SPI1 = SPI1 (Homo sapiens, UniProt P17947 1-270)
Method in brief: as §1

SPIB = SPIB (Homo sapiens, UniProt Q01892 1-262)
Sequence of SPIB (Q01892 whole entry): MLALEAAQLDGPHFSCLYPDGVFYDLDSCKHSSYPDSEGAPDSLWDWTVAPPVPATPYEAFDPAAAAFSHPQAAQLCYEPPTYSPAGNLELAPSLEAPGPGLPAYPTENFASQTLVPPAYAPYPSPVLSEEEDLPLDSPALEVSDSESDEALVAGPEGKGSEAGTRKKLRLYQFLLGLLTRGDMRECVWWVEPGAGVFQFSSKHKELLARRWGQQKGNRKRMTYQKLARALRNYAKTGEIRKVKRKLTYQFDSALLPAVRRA
Method in brief: as §1

ELK3 = target: T6, ELK3 (Homo sapiens, UniProt P41970 1-407)
T6 sequence: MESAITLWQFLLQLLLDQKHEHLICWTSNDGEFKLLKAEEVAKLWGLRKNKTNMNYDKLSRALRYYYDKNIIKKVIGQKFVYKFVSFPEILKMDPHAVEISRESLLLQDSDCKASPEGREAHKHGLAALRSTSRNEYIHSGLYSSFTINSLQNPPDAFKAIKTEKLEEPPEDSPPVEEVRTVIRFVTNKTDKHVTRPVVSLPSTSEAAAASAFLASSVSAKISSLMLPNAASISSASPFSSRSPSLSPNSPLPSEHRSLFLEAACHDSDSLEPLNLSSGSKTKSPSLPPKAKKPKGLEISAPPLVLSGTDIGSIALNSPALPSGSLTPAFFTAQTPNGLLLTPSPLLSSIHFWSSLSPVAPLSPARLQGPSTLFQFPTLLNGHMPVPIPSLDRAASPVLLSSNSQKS
Method in brief: as §1

Sequence | binding signal (FLI1) | binding signal (ELK1) | binding signal (GABPA) | binding signal (ERG) | binding signal (ELF1) | binding signal (EHF) | binding signal (SPI1) | binding signal (SPIB) | binding signal (ELK3)
GTTATT | 1.16 fold enrichment (6-mer frequency, TF over GST control) | 1.23 fold enrichment (6-mer frequency, TF over GST control) | 1.17 fold enrichment (6-mer frequency, TF over GST control) | 1.15 fold enrichment (6-mer frequency, TF over GST control) | 1.05 fold enrichment (6-mer frequency, TF over GST control) | 1.08 fold enrichment (6-mer frequency, TF over GST control) | 1.28 fold enrichment (6-mer frequency, TF over GST control) | 1.09 fold enrichment (6-mer frequency, TF over GST control) | 1.23 fold enrichment (6-mer frequency, TF over GST control)
TTAATG | 1.24 fold enrichment (6-mer frequency, TF over GST control) | 1.27 fold enrichment (6-mer frequency, TF over GST control) | 1.3 fold enrichment (6-mer frequency, TF over GST control) | 1.14 fold enrichment (6-mer frequency, TF over GST control) | 1.17 fold enrichment (6-mer frequency, TF over GST control) | 1.19 fold enrichment (6-mer frequency, TF over GST control) | 1.24 fold enrichment (6-mer frequency, TF over GST control) | 1.2 fold enrichment (6-mer frequency, TF over GST control) | 1.14 fold enrichment (6-mer frequency, TF over GST control)
TAATAG | 1.24 fold enrichment (6-mer frequency, TF over GST control) | 1.15 fold enrichment (6-mer frequency, TF over GST control) | 1.09 fold enrichment (6-mer frequency, TF over GST control) | 1.11 fold enrichment (6-mer frequency, TF over GST control) | 1.2 fold enrichment (6-mer frequency, TF over GST control) | 1.25 fold enrichment (6-mer frequency, TF over GST control) | 1.2 fold enrichment (6-mer frequency, TF over GST control) | 1.29 fold enrichment (6-mer frequency, TF over GST control) | 1.06 fold enrichment (6-mer frequency, TF over GST control)
TTCGTC | 1.36 fold enrichment (6-mer frequency, TF over GST control) | 1.33 fold enrichment (6-mer frequency, TF over GST control) | 1.33 fold enrichment (6-mer frequency, TF over GST control) | 1.23 fold enrichment (6-mer frequency, TF over GST control) | 1.32 fold enrichment (6-mer frequency, TF over GST control) | 1.27 fold enrichment (6-mer frequency, TF over GST control) | 1.29 fold enrichment (6-mer frequency, TF over GST control) | 1.27 fold enrichment (6-mer frequency, TF over GST control) | 1.22 fold enrichment (6-mer frequency, TF over GST control)
CCTACT | 1.73 fold enrichment (6-mer frequency, TF over GST control) | 1.61 fold enrichment (6-mer frequency, TF over GST control) | 1.53 fold enrichment (6-mer frequency, TF over GST control) | 1.54 fold enrichment (6-mer frequency, TF over GST control) | 1.73 fold enrichment (6-mer frequency, TF over GST control) | 1.69 fold enrichment (6-mer frequency, TF over GST control) | 1.77 fold enrichment (6-mer frequency, TF over GST control) | 1.76 fold enrichment (6-mer frequency, TF over GST control) | 1.55 fold enrichment (6-mer frequency, TF over GST control)
CATATT | 1.22 fold enrichment (6-mer frequency, TF over GST control) | 1.17 fold enrichment (6-mer frequency, TF over GST control) | 1.27 fold enrichment (6-mer frequency, TF over GST control) | 1.26 fold enrichment (6-mer frequency, TF over GST control) | 1.24 fold enrichment (6-mer frequency, TF over GST control) | 1.17 fold enrichment (6-mer frequency, TF over GST control) | 1.27 fold enrichment (6-mer frequency, TF over GST control) | 1.28 fold enrichment (6-mer frequency, TF over GST control) | 1.17 fold enrichment (6-mer frequency, TF over GST control)
TCTTAG | 1.22 fold enrichment (6-mer frequency, TF over GST control) | 1.21 fold enrichment (6-mer frequency, TF over GST control) | 1.22 fold enrichment (6-mer frequency, TF over GST control) | 1.15 fold enrichment (6-mer frequency, TF over GST control) | 1.25 fold enrichment (6-mer frequency, TF over GST control) | 1.21 fold enrichment (6-mer frequency, TF over GST control) | 1.13 fold enrichment (6-mer frequency, TF over GST control) | 1.09 fold enrichment (6-mer frequency, TF over GST control) | 1.11 fold enrichment (6-mer frequency, TF over GST control)
CTGGAA | 1.22 fold enrichment (6-mer frequency, TF over GST control) | 1.25 fold enrichment (6-mer frequency, TF over GST control) | 1.33 fold enrichment (6-mer frequency, TF over GST control) | 1.27 fold enrichment (6-mer frequency, TF over GST control) | 1.19 fold enrichment (6-mer frequency, TF over GST control) | 1.2 fold enrichment (6-mer frequency, TF over GST control) | 1.26 fold enrichment (6-mer frequency, TF over GST control) | 1.31 fold enrichment (6-mer frequency, TF over GST control) | 1.31 fold enrichment (6-mer frequency, TF over GST control)
